This is part of a sample that, as a whole, favours compounds with a hit. Of some 83,000 tested, about 20% had one in any assay.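 Method: cells in 96-well plates; compound added at one concentration; 48 h incubation; percent growth measured; values under 10 scored active.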 A number with no mark means an inactive call. Calls of active or inactive are those of the source.
How the values were obtained:
Assay in all cases: NCI-60 one-dose screen, 48 h (100 = growth as untreated, 0 = no growth, -100 = all killed)
Settings in all cases: 10 µM unless noted
BT-549 breast = tested on: BT-549 breast
MDA-MB-435 melanoma = tested on: MDA-MB-435 melanoma
SW-620 colon = tested on: SW-620 colon
MCF7 breast = tested on: MCF7 breast
HCT-116 colon = tested on: HCT-116 colon
HCC-2998 colon = tested on: HCC-2998 colon
KM12 colon = tested on: KM12 colon

Row | Compound | growth (BT-549 breast) | growth (MDA-MB-435 melanoma) | growth (SW-620 colon) | growth (MCF7 breast) | growth (HCT-116 colon) | growth (HCC-2998 colon) | growth (KM12 colon)
1 | Cc1cc([N+](=O)[O-])c(C)cc1C(=O)O | 92.5% | 102% | 108% | 97.6% | 102% | 109% | 102%
2 | CCC(C)CC(CC)NCCN1CCN(C(CC)CC(C)CC)C1=S (configuration not stated) | 78.6% | 26.8% | 29.1% | -60.9% (active) | 16.4% | -45.6% (active) | 24.4%
3 | Clc1ncn[nH]1 | 105% | 96.9% | 111% | 90.3% | 108% | 89.8% | 101%
4 | O=c1c(O)cccn1CCCNCCCN(CCCn1cccc(O)c1=O)CCCn1cccc(O)c1=O | 113% | 104% | 99.1% | 104% | 108% | 101% | 106%
5 | O=C(/C=C/c1cccnc1)NCCCCC1CCCN(C(=O)c2ccccc2)C1 (configuration not stated) | 73.7% | 7.35% (active) | 25.5% | 54.4% | 7.85% (active) | 46.6% | 43.9%
6 | CC1=NN(c2ccccc2Cl)C(=O)/C1=C\c1cn(S(=O)(=O)c2ccc(C)cc2)c2ccccc12 | 112% | 105% | 98.4% | 113% | 88.2% | 88.5% | 109%
7 | O=C(Nc1cccc(C(F)(F)F)c1)Nc1ccc(OCc2nnc(-c3ccc(Cl)cc3)o2)c(F)c1 | 104% | 83.2% | 71.8% | 53.6% | 37.1% | 72.1% | 49.7%
8 | O=C1C[C@@H]2/C(=C(O)\C=C\c3ccccc3)C(=O)C=C[C@@H]2O1 | -40.5% (active) | -31.6% (active) | -33.2% (active) | 6.03% (active) | -90.6% (active) | 99.6% | -91% (active)
9 | c1ccc(N2CCN(c3nncc4ccccc34)CC2)nc1 | 104% | 104% | 104% | 105% | 103% | 117% | 104%
10 | Clc1nc(Cl)c2ncn(-c3ccccc3)c2n1 | 86.2% | 64.5% | 36.5% | 54.8% | 32.1% | 100% | 79.5%
11 | NNC(=O)C1CC2c3ccccc3C1c1ccccc12 (configuration not stated) | 102% | 106% | 108% | 101% | 108% | 101% | 115%
12 | C/C(=N/N=C(N)N)c1ccc(Cl)cc1 | -0.709% (active) | 71.7% | 112% | 83.9% | 85.7% | 57.8% | 93.2%
13 | O=C1/C(=C/c2ccc([N+](=O)[O-])s2)Oc2ccc(Br)cc21 | -46.2% (active) | -69.5% (active) | -63.5% (active) | -25.2% (active) | -71.5% (active) | -79.9% (active) | -51.3% (active)
14 | COc1cc2c(cc1OCCCCCn1c(-c3ccc(OCc4ccccc4)cc3)nc3cc(N4CCOCC4)ccc31)N=C[C@@H]1CCCN1C2=O | 1.75% (active) | -9.74% (active) | 0% (active) | -3.99% (active) | 2.97% (active) | 4.97% (active) | -26.7% (active)
15 | O=C(Nc1ccc(Nc2ccncc2)cc1)c1ccc(Nc2ccnc3ccc([N+](=O)[O-])cc23)cc1[N+](=O)[O-] | 38.8% | 63.1% | 96.8% | 50.8% | 54.4% | 104% | 2.06% (active)
16 | O=C(Nc1ccc(C2=NCCCN2)cc1)Nc1ccc(C2=NCCCN2)cc1 | 100% | 95.3% | 99.4% | 94% | 67.4% | 117% | 100%
17 | Nc1ccccc1-c1ccc([N+](=O)[O-])cc1 | -33.9% (active) | 52.4% | 43.8% | 40.1% | 60.1% | 29.8% | 24.1%
18 | O=C1CN(CO)C(=O)CN1CO | 113% | 103% | 95.9% | 101% | 103% | 104% | 105%

Row | Compound | growth (BT-549 breast) | growth (MDA-MB-435 melanoma) | growth (SW-620 colon) | growth (MCF7 breast) | growth (HCT-116 colon) | growth (HCC-2998 colon) | growth (KM12 colon)
19 | CCC(O)C(C)(C)C (configuration not stated) | 108% | 105% | 101% | 113% | 106% | 106% | 113%
20 | COc1ccc(COC(C)=O)cc1 | 99.7% | 111% | 98.8% | 102% | 107% | 114% | 104%
21 | O=C(Nc1cccc([N+](=O)[O-])c1)c1cccc(C(=O)Nc2cccc([N+](=O)[O-])c2)c1 | -4.34% (active) | 83.1% | 92.8% | 68.3% | 78.4% | 88.2% | 87.6%
22 | Cc1ccc2c(c1)C(=O)/C(=C/c1ncc([N+](=O)[O-])n1C)O2 | -25.9% (active) | -80.6% (active) | -32.5% (active) | -1.55% (active) | 7.67% (active) | -44% (active) | -48.4% (active)
23 | [O-]/[N+](=C\C=C\c1ccccc1)c1ccccc1 | 109% | 108% | 104% | 96.3% | 102% | 103% | 100%
24 | COc1ccc(/C=N/NC(=O)c2ccc(S(C)(=O)=O)cc2)cc1OC | 109% | 109% | 99.8% | 92.4% | 89% | 98.5% | 95.8%
25 | CN(C)c1ccc2c(c1)/C(=N/O)c1ccccc1-2 | 91.7% | -8.86% (active) | 50.3% | 19.9% | 39.4% | 101% | 35.2%
26 | CCCCCCCCCCSc1ncnc2nc[nH]c12 | 75.8% | 76.6% | 86.5% | 75.9% | 48.8% | 78.1% | 85.1%
27 | O=C(Oc1ccc[nH]c1=O)c1cccc(Cl)c1 | 88.4% | 108% | 115% | 93.9% | 88.5% | 106% | 104%
28 | CC/C(=C\c1ccc(N(C)C)cc1)c1nc2ccccc2c(=O)[nH]1 | 60.3% | 108% | 120% | 98.2% | 108% | 93% | 119%
29 | COc1cc(C(=O)/C=C/c2cccnc2Nc2ccccc2)cc(OC)c1OC | -55.5% (active) | -23.3% (active) | -84% (active) | -73% (active) | -94.9% (active) | -76.7% (active) | -88.2% (active)
30 | c1ccc(-n2nnnc2-c2cccc3ccccc23)cc1 | 29.5% | -10.5% (active) | 20.8% | 19.8% | 14.9% | 23.5% | 31.3%
31 | CCOC(=O)c1cc(-c2cccnc2)nc2c(Cl)cc(Cl)cc12 | 109% | 95% | 103% | 90.5% | 56.4% | 98.1% | 102%
32 | C/C(=C\CCc1ccsc1)CC/C=C(\C)CCCN1CCC(CO)CC1 | 36.2% | 13% | -29.8% (active) | 16% | -2.6% (active) | -14.9% (active) | 5.04% (active)
33 | O[C@@H]1Cc2ccc3ccccc3c2N[C@H](c2ccoc2)C1 | 106% | 107% | 112% | 94.5% | 105% | 113% | 106%
34 | CN(C)CCCN1c2nc3ccccc3cc2Sc2cc3ccccc3nc21 | -100% (active) | -67% (active) | -93.5% (active) | -97.9% (active) | -62.8% (active) | -71.3% (active) | -72.4% (active)
35 | c1cnc2ccc3ncccc3c2c1 | 108% | 129% | 100% | 92% | 95.7% | 124% | 110%
36 | O=C(Nc1ccc(Cl)cc1)c1cc2c(cc1O)[nH]c1ccccc12 | 26.5% | -25.6% (active) | 19.1% | 8.67% (active) | 14.1% | -21.5% (active) | 37.5%

Source: PubChem BioAssay (NCI)
